# From PubChem BioAssay
# Pol iota inh – DNA polymerase iota (human) inhibition; AID 588590; Q9UNA4; Pol iota fluorescent replication assay, 10 min; Potency, µM (titrated, usually from 115 µM), without a hit: at the highest dose activity, negative = inhibition, usual class: inhibitors; 390,000 compounds, 1% hits; also: potency is read from the fitted curve at half-maximal effect
# Target sequence (Q9UNA4 whole entry, looked up): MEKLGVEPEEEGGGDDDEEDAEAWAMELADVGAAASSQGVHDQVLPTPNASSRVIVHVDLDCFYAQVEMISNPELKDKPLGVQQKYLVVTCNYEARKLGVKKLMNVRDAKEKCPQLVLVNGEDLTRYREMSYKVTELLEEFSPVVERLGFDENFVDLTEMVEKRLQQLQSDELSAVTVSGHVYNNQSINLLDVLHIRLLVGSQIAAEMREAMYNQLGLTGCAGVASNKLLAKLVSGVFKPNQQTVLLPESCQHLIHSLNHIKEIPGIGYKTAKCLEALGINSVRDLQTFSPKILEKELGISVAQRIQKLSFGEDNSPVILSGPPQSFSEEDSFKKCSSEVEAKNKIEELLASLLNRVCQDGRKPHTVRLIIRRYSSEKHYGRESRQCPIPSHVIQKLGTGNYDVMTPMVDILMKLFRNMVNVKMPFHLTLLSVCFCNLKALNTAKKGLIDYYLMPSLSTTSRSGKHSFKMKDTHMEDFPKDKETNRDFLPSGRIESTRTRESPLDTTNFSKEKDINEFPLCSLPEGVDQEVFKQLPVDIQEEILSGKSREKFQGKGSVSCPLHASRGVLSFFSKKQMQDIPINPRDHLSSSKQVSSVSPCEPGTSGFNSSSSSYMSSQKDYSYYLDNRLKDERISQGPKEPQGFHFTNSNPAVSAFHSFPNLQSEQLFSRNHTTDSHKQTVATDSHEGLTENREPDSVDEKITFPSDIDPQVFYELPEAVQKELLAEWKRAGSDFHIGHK
#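 Pol iota at 10 nM preincubated 15 min with compounds at room temperature; reaction started with fluorescent substrate, 50 nM final. Fluorescence read kinetically at 0 and 10 min; buffer-only wells as negative control.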
# Pol beta inh – blocks human DNA polymerase beta activity. 340,000 compounds, 1.3% hits. Potency, µM (series often up to 114 µM), for the others: at the top dose activity change, negative = inhibition, actives largely listed as inhibitors. AID 485314. P06746. Pol beta primer extension/strand displacement, fluorescence kinetic; also: potency is read from the fitted curve at half-maximal effect; % is scaled to controls: 0 for no effect and ±100 for the full control effect
#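 Values derive from four-parameter Hill fits of normalized kinetic data: reads at 0 and 10 min following addition of 50 nM substrate to 10 nM Pol beta preincubated 15 min with compound.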
# POLK inh – inhibitors of human DNA polymerase kappa. Q9UBT6. 400,000 compounds, 0.53% hits. purified Pol kappa, fluorescent DNA synthesis assay, 10 min. Potency, µM (doses to about 107 µM), for the others: at the top dose activity, negative = inhibition, hits mostly inhibitors; also: potency is read from the fitted curve at half-maximal effect; % is scaled to controls: 0 for no effect and ±100 for the full control effect
#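 10 nM Pol kappa preincubated 15 min at room temperature with compounds, then reaction started with substrate at 50 nM final. Fluorescence read kinetically at 0 and 10 min; buffer-only wells served as negative control.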
# PI5P4Ka inh – blocks human PI5P4K alpha kinase activity; PI5P4Kalpha enzyme, ADP-Glo luminescence, 60 min; stronger effect = lower value; 330,000 compounds, 1.2% hits; P48426; max response, %; active = max response of -50% or lower; inconclusive = between -30% and -50%; inactive = -30% or higher; also: value at the top dose of about 77 µM; % is scaled to controls: 0 for no effect and ±100 for the full control effect
#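 PI5P4Kalpha ADP-Glo assay; 5 microM ATP final; 60 min RT reaction; HEPES pH 7.4/EGTA/CHAPS, 5% DMSO; controls lacking substrate or enzyme; luminescent end-point.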
# Pol eta inh – DNA polymerase eta (human) inhibition; Potency, µM (series often up to 114 µM), for inactives: top-dose activity change, negative = inhibition, actives largely listed as inhibitors; recombinant Pol eta, fluorescent DNA replication assay; AID 588591; Q9Y253; 390,000 compounds, 1.2% hits; also: potency is read from the fitted curve at half-maximal effect; % is scaled to controls: 0 for no effect and ±100 for the full control effect
#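 Pol eta at 10 nM preincubated with compounds 15 min at room temperature; reaction started with fluorescent substrate (50 nM final) and read kinetically at 0 and 10 min.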
# 12-LOX inh – ALOX12 (human) lipoxygenase inhibition | purified 12hLO, xylenol orange hydroperoxide absorbance | AID 1671190 | 580,000 compounds, 1.1% hits | Potency, µM (series often up to 108 µM), inactives show at the top dose activity change, negative = inhibition, most hits filed as inhibitors; also: potency is read from the fitted curve at half-maximal effect; % is scaled to controls: 0 for no effect and ±100 for the full control effect
#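 Purified human 12hLO (150 nM final) in 25 mM Hepes, 0.01% Triton X-100, pH 7.0 was preincubated 15 min at room temperature with compound. Then 40 uM arachidonic acid was added, 30 min. Hydroperoxide was read by Fe-XO absorbance ratio 573/405 nm.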
# Starred values were filed as active, the others as inactive; ? = inconclusive; / = no result shown; ! = repeats disagree; [ ] = another dose, or the depositor's remark. A selection: hits, their analogues and other compounds. The true share with any hit is near 2.9%. Unless noted, calls follow the shape of the dose curve; as a rule, active = well fitted inhibition curve with a large enough effect; inconclusive = small, poorly fitted or top-dose-only effect, or another doubt; inactive = no such curve, though single readings can be large or run the other way.
SMILES,Pol iota inh,Pol beta inh,POLK inh,PI5P4Ka inh,Pol eta inh,12-LOX inh
COC(=O)c1sccc1NC(=O)N1[C@H]2CC[C@@H]1c1cncnc1C2,/,/,/,/,/,37%
CN1CCc2cc(O)cc3c2C1Cc1ccc(O)c(O)c1-3 (stereo not drawn),16µM*,-2%[57.1 µM],4%[19.4 µM],/,-13%[57.1 µM],?
CC(C)NC(=O)N1C[C@@H]2C[C@H](C1)c1ccc(C3CCCCC3)c(=O)n1C2,/,/,/,/,/,32µM*
Cc1nc(-c2ccccc2Br)cc([C@H]2CN3CC[C@H]2C[C@@H]3CNC(=O)Nc2cccc(C#N)c2)n1,/,/,/,/,/,28µM*
Cc1nc(-c2ccc(F)cc2)cc([C@H]2CN3CC[C@H]2C[C@@H]3CNC(=O)Nc2cccc(C#N)c2)n1,/,/,/,/,/,-5%
CN1/C(=C\C=C\C2=[N+](C)c3ccc4ccccc4c3C2(C)C)C(C)(C)c2ccccc21,/,79µM*,/,/,/,/
C#CCN(C)C[C@H]1CN2CC[C@H]1C[C@@H]2CNC(=O)Nc1ccccc1,/,/,/,/,/,18%[176 µM]
O=C(c1cn(Cc2ccccc2F)c2ccccc12)C1CCCCC1,/,/,/,/,/,-27%
CC(C)NC(=O)C(C)N1CCN(S(=O)(=O)c2ccc3ccccc3c2)CC1 (stereo not drawn),39%,3%,2%,-6,11%,1.4µM*
COc1ccc(-c2cn(C[C@H]3C[C@@H]4CCN3C[C@@H]4C(=O)N3CCOCC3)nn2)cc1,/,/,/,/,/,79%[176 µM]
CN1Cc2ccccc2-n2ccnc2C12CCN(C(=O)c1ccc(F)cc1)CC2,/,/,/,/,/,31%
CC1(O)CCC2C3CCC4=CC(=O)CCC4=C3C=CC21C (stereo not drawn),24%,/,4%,-2,2%,-11%
COc1cc(C=C2C(=O)NC(=O)NC2=O)cc(OC)c1OC,24%,-11%,4%,?,-8%,0%
COc1ccc(/C=C2/C(=O)NC(=O)N(Cc3ccco3)C2=O)cc1,/,10µM*,/,/,/,/
O=C1C=CC(=O)C=C1,?,?,-6%[60.1 µM],-9,?,-31%
O=C(c1ccoc1)N1[C@H]2CC[C@@H]1c1cnc(-c3ccccc3)nc1C2,/,/,/,/,/,-6%
Cn1nc(C2CCCCC2)cc1[C@H]1CN2CC[C@H]1C[C@@H]2CNC(=O)COc1ccccc1,/,/,/,/,/,28%
N[C@@H](Cc1cc(Br)c(O)c(Br)c1)C(=O)O,/,22µM*,/,/,/,/
COc1cc(CN2CCNCC2)cc(OC)c1OC,-7%,1%,-19%,-10,-12%,6.3µM*
O=C(O)c1ccc([N+](=O)[O-])c([N+](=O)[O-])c1,-6%,/,-13%,-50*,?,?
C=C1C(=O)O[C@H]2C[C@@H](C)[C@@H]3C=CC(=O)[C@@]3(C)C[C@H]12,?,-1%,-1%,1,-12%,11%
O=C1NC(=O)C(=Cc2cccc(OCCOc3ccccc3)c2)C(=O)N1,?,28%,-13%,-52*,-1%,?
Cc1cccc(CC(=O)N2CC(N(Cc3ccccc3)C3CCOCC3)C2)c1,/,/,/,/,/,0%
C[N+]12CCC(CC1)C(=C(c1ccccc1)c1ccccc1)C2,-13%,22%,-12%,-16,-12%,35µM*
Cc1cc(Oc2cc(NN3CCCCC3)c([N+](=O)[O-])cc2[N+](=O)[O-])ccc1[N+](=O)[O-],?,40µM*,-21%,?,-11%,-6%
SMILES,Pol iota inh,Pol beta inh,POLK inh,PI5P4Ka inh,Pol eta inh,12-LOX inh
N=C(N)c1ccc(CS(=O)(=O)F)cc1,/,/,-9%[60.1 µM],/,/,/
Cc1ccc(CNCCc2c[nH]c3ccccc23)c(C)c1,/,/,/,/,/,13µM*
C[C@]12CC[C@H]3[C@@H](CCC4=CC(=O)CC[C@@H]43)[C@@H]1CC[C@@H]2O,15%,/,0%,-5,-15%,-8%
COc1ccc(OC)c(N2C(=O)CC(=O)NC2=O)c1,?,-12%,?,1,-4%,-19%
CC(=O)Oc1c2c(c(CC=C(C)C)c3c1C(=O)C1=CC4CC5C(C)(C)OC(C/C=C(\C)C(=O)O)(C4=O)[C@]15O3)OC(C)(CCC=C(C)C)C=C2 (stereo partly drawn),/,/,25µM*,/,/,/
CC(C)(C)N1C(=O)NC(=O)/C(=C\c2ccc3c(c2)CCN3CCCCl)C1=O,?,?,-33%,?,?,186%
Cc1cc(O)c2c(c1)C(=O)c1cc(O)cc(O)c1C2=O,?,11µM*,?,-58*,?,?
Clc1ccc(N2CCN(CC3[C@H]4CNC[C@@H]34)CC2)nc1 (stereo partly drawn),/,/,/,/,/,32µM*
CC(C)CN1Cc2ccccc2-n2ccnc2C12CCN(C(=O)c1ccc(F)cc1)CC2,/,/,/,/,/,47%
CCN1C(=O)/C(=C\c2ccc([N+](=O)[O-])s2)C(=O)NC1=S,/,4.5µM*,/,/,/,/
COC1CC2C=C(C)C=CC=CC(=O)NC(c3ccccc3)CC=CCCC(O)CC(=O)C2=C1O (stereo not drawn),/,/,/,-84*,/,6%
CCCn1cc(C(=O)NCC2CCCN2CC)c2ccccc21 (stereo not drawn),/,/,/,/,/,6%
COCCN1C(=O)NC(=O)/C(=C\c2ccc(Br)cc2)C1=O,-13%,-17%,2%,?,-19%,-14%
CCCCC/C=C\C/C=C\C/C=C\C/C=C\CCCC(=O)NCCCC(=O)O,/,/,14µM*,/,/,?
CN1CC2(C1)C(=O)N(C)C(=O)[C@@H]1C[C@@H](O)CN12,/,/,/,/,/,5%[176 µM]
COc1ccc(CN2CCNCC2)c(OC)c1OC,?,46%,0%,-3,-13%,-18%
C[C@]12CC[C@@H]3c4cc(O)c(O)cc4CC[C@H]3[C@@H]1CC[C@@H]2O,-22%,?,-13%,-62*,5%,7.9µM*
COc1ccc(OC)c(S(=O)(=O)N2[C@H]3CC[C@@H]2c2cnc(-c4ccccc4)nc2C3)c1,/,/,/,/,/,55%
CCOC(=O)CCCc1cc[c]([Sb](=[O])([OH])[OH])cc1,1µM*,/,0.71µM*,/,/,/
C=CCN(C)C(=O)[C@H]1CN2CCC1C[C@@H]2Cn1cc(COC)nn1 (stereo partly drawn),/,/,/,/,/,47%[176 µM]
